In all, about 5,500 compounds went through this assay and about 2,000 (36%) were called active. Inconclusive results (about 18%) are left out. Rule as the data show it: active = normalized growth mostly below about 0.91 (no sharp cut-off); inconclusive = no clear call, values can overlap the other calls; inactive = mostly above about 0.92. This is one part of the list.
Experiment: chemical genetic growth profiling, strain panel (AID 1159580);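 also: tested at 20 µM; growth read once vehicle control cultures reached saturation at 30 °C; 1 = growth at the plate median or of vehicle wells; lower values mean less growth of the strain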
Details: S. cerevisiae deletion strains, growth OD
[1] = locus YAL013W, strain DEP1, active compounds read low
[2] = locus YAL040C, strain CLN3, active compounds read low
[3] = locus YCL061C, strain MRC1 (second series), active compounds read low
[4] = locus YDR363W, strain ESC2, active compounds read low
[5] = locus YER002W, strain NOP16, active compounds read low
[6] = locus YGR078C, strain PAC10, active compounds read low
[7] = locus YMR307W, strain GAS1, active compounds read low
[8] = locus YNL153C, strain GIM3, active compounds read low
[9] = locus YNL197C, strain WHI3, active compounds read low
[10] = locus YNL224C, strain SQS1, active compounds read low
[11] = locus YOR083W, strain WHI5 (second series), active compounds read low
[12] = locus YHR030C, strain SLT2, active compounds read low
[13] = locus YHR079C, strain IRE1, active compounds read low
[14] = locus YJL095W, strain BCK1, active compounds read low
[15] = locus YJR066W, strain TOR1, active compounds read low
[16] = locus YLR113W, strain HOG1, active compounds read low
[17] = locus YNL183C, strain NPR1, active compounds read low
[18] = locus YOR231W, strain MKK1, active compounds read low
[19] = locus YPL256C, strain CLN2, active compounds read low

Measured: normalized growth

O=C(CCCN1CCC(O)(c2cccc(C(F)(F)F)c2)CC1)c1ccc(F)cc1
inactive: [2] 1.01 | [3] 0.974 | [5] 1.03 | [6] 0.985 | [8] 0.961 | [9] 1.05 | [11] 1.04
active: [1] 0.832 | [4] 0.851 | [7] 0.818 | [10] 1.13 [resistant] | locus YNL322C, strain KRE1, active compounds read low 0.882

O=C(CCCN1CCN(c2ccccn2)CC1)c1ccc(F)cc1
active: locus YAL021C, strain ccr4, active compounds read low 0.848 | locus YAL026C, strain drs2, active compounds read low 0.0899 | locus YBR231C, strain swc5, active compounds read low 0.855 | locus YBR279W, strain paf1, active compounds read low 0.93 | locus YDR069C, strain doa4, active compounds read low 0.858 | locus YDR195W, strain ref2 1.23 [resistant] | locus YDR392W, strain spt3, active compounds read low 0.606 | locus YER155C, strain BEM2 (second series), active compounds read low 0.436 | locus YFR010W, strain ubp6, active compounds read low 0.868 | locus YHR013C, strain ard1, active compounds read low 0.746 | locus YHR142W, strain chs7, active compounds read low 0.87 | locus YJL129C, strain trk1, active compounds read low 0.811 | locus YKL160W, strain elf1, active compounds read low 0.9 | locus YLR262C, strain YPT6 (second series), active compounds read low 0.821 | locus YLR320W, strain mms22, active compounds read low 0.57 | locus YNL071W, strain lat1, active compounds read low 0.781 | locus YNL248C, strain rpa49, active compounds read low 0.876 | locus YOR001W, strain rrp6, active compounds read low 0.789 | locus YOR070C, strain gyp1, active compounds read low 0.392 | locus YOR270C, strain vph1, active compounds read low 0.541 | locus YPL051W, strain arl3, active compounds read low 0.905
inactive: locus YAL030W, strain snc1, active compounds read low 0.989 | locus YBL061C, strain skt5, active compounds read low 0.968 | locus YBR009C, strain hhf1, active compounds read low 0.964 | locus YBR023C, strain chs3, active compounds read low 0.969 | locus YBR171W, strain sec66, active compounds read low 0.954 | locus YCL011C, strain gbp2, active compounds read low 0.971 | locus YCL016C, strain dcc1, active compounds read low 0.95 | locus YCL061C, strain MRC1, active compounds read low 0.993 | locus YCL069W, strain vba3, active compounds read low 0.977 | locus YCR088W, strain abp1, active compounds read low 0.992 | locus YDL005C, strain med2, active compounds read low 0.984 | locus YDL040C, strain nat1, active compounds read low 0.984 | locus YDR001C, strain nth1, active compounds read low 0.983 | locus YDR137W, strain rgp1, active compounds read low 1 | locus YDR159W, strain sac3, active compounds read low 0.996 | locus YDR297W, strain sur2, active compounds read low 0.972 | locus YDR334W, strain swr1, active compounds read low 0.968 | locus YDR335W, strain msn5, active compounds read low 0.948 | locus YEL003W, strain gim4, active compounds read low 0.933 | locus YEL037C, strain rad23, active compounds read low 0.971 | locus YEL061C, strain CIN8 (second series), active compounds read low 0.976 | locus YER015W, strain faa2, active compounds read low 0.977 | locus YER016W, strain bim1, active compounds read low 0.981 | locus YER111C, strain swi4, active compounds read low 0.947 | locus YGL167C, strain pmr1, active compounds read low 0.94 | locus YGL173C, strain kem1, active compounds read low 0.927 | locus YGL227W, strain vid30, active compounds read low 0.999 | locus YGL240W, strain doc1, active compounds read low 0.966 | locus YGL253W, strain hxk2, active compounds read low 0.946 | locus YHR027C, strain rpn1, active compounds read low 0.974 | [12] 1.04 | [13] 1.04 | locus YJL092W, strain hpr5, active compounds read low 0.984 | locus YJL095W, strain BCK1 (second series), active compounds read low 0.968 | [14] 0.982 | locus YJL115W, strain asf1, active compounds read low 0.973 | locus YJL154C, strain vps35, active compounds read low 0.993 | locus YJL164C, strain tpk1, active compounds read low 0.932 | locus YJL166W, strain qcr8, active compounds read low 0.949 | locus YJL187C, strain SWE1, active compounds read low 0.967 | [15] 0.972 | locus YKR026C, strain gcn3, active compounds read low 0.988 | locus YKR091W, strain srl3, active compounds read low 0.99 | locus YLL001W, strain dnm1, active compounds read low 0.975 | locus YLL026W, active compounds read low 0.987 | locus YLL041C, strain sdh2, active compounds read low 0.984 | locus YLR027C, strain aat2, active compounds read low 0.975 | [16] 1.01 | locus YLR221C, strain rsa3, active compounds read low 0.976 | locus YLR258W, strain gsy2, active compounds read low 0.987 | locus YLR342W, strain FKS1, active compounds read low 0.981 | locus YLR357W, strain rsc2, active compounds read low 1.12 | locus YLR370C, strain arc18, active compounds read low 0.95 | locus YLR384C, strain iki3, active compounds read low 0.943 | locus YML120C, strain ndi1, active compounds read low 0.961 | locus YMR058W, strain fet3, active compounds read low 0.943 | locus YMR125W, strain sto1, active compounds read low 0.981 | locus YMR129W, active compounds read low 0.986 | locus YMR205C, strain PFK2, active compounds read low 0.894 | locus YMR231W, strain pep5, active compounds read low 0.973 | [17] 0.977 | locus YNL209W, strain ssb2, active compounds read low 0.962 | locus YNL322C, strain KRE1 (second series), active compounds read low 1.02 | locus YNR049C, strain mso1, active compounds read low 0.986 | locus YOR080W, strain dia2, active compounds read low 0.998 | locus YOR083W, strain WHI5, active compounds read low 0.948 | locus YOR106W, strain vam3, active compounds read low 0.905 | [18] 1.04 | locus YOR265W, strain rbl2, active compounds read low 0.969 | locus YOR290C, strain snf2, active compounds read low 0.894 | locus YPL078C, strain atp4, active compounds read low 0.915 | locus YPL106C, strain sse1, active compounds read low 1.1 | locus YPL240C, strain hsp82, active compounds read low 0.985 | [19] 1.1

NC(=O)C1(N2CCCCC2)CCN(CCCC(=O)c2ccc(F)cc2)CC1
inactive: [12] 1.04 | [13] 1.02 | [14] 0.99 | [15] 0.968 | [16] 0.981 | [17] 0.959 | [18] 1.01 | [19] 0.988

COc1ccccc1N1CCN(CCN(C(=O)c2ccc(F)cc2)c2ccccn2)CC1
inactive: [1] 0.995 | [2] 1.01 | [3] 1 | locus YDR150W, strain NUM1, active compounds read low 0.999 | [4] 1.02 | [5] 1.01 | [6] 1.01 | locus YJR075W, strain HOC1, active compounds read low 1.01 | [7] 0.993 | locus YNL128W, strain TEP1, active compounds read low 1 | [8] 1.01 | locus YNL175C, strain NOP13, active compounds read low 1.01 | [9] 0.998 | [10] 1 | [11] 1.01 | locus YPL055C, strain LGE1, active compounds read low 1.01 | locus YPL241C, strain CIN2, active compounds read low 1
